Reference: PubChem BioAssay AID602350 (Broad Institute, 2012)
Results with a measured potency or affinity are listed apart. Calls of active or inactive are those of the source.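 Rule for the calls: active = absorbance falls by 30% or more versus neutral controls, with a potency fitted within twice the top valid dose; inconclusive = no clear call, values can overlap the other calls; inactive = change opposite to expected direction, plus the rest.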

Each compound was assayed against Protein disulfide-isomerase (Homo sapiens) (UniProt P07237) (assay: inhibition of PDI-driven insulin aggregation – biochemical, turbidity, absorbance, cherry-picked samples, dose response (AID 602350)). Settings: recombinant PDI insulin aggregation, absorbance 650 nm, 90 min; series mostly up to 19.5 µM.
Protein disulfide-isomerase (Homo sapiens), sequence (P07237 whole entry, looked up): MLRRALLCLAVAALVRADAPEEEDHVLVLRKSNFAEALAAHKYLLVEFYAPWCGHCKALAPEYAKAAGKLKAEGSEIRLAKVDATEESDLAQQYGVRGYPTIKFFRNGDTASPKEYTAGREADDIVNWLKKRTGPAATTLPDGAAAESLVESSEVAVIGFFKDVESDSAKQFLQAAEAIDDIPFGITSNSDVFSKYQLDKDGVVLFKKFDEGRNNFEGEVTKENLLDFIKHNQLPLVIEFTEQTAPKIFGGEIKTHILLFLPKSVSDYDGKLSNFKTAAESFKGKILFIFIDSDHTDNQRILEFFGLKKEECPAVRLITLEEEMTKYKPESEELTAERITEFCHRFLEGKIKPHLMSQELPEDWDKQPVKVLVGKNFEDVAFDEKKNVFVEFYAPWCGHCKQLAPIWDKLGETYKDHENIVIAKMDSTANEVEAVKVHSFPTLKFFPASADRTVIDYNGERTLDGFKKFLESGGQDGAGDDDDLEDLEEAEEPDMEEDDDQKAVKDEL

outcome, inactive:
COc1ccccc1NS(=O)(=O)c1cccc(C(=O)NCC2(N(C)C)CCCCC2)c1, Cc1ccc(C2=Nc3ccccc3SC(c3cccc([N+](=O)[O-])c3)C2)cc1 (stereo not given), O=C1NC[C@H](Cc2ccccc2)N(C[C@H]2CCCN2C[C@H](Cc2ccccc2)N2C[C@H](Cc3ccc(O)cc3)N(CC3CCCCCC3)C(=O)C2=O)C1=O, O=C(/C=C/c1c(F)cccc1Cl)c1ccc(O)cc1, CC1(c2ccc3ccccc3c2)NC(=O)N(CC(=O)Nc2cccc(S(=O)(=O)N3CCOCC3)c2)C1=O (stereo not given), COCC(=O)N(C)C1(c2nnnn2CCOC(=O)Nc2ccc(Cl)cc2)CCCCC1, CN(C)C(=O)CSc1nnc([C@H](Cc2ccccc2)NC(=O)OC(C)(C)C)o1, CC(C)Oc1cccc(C(=O)NC(=S)Nc2cccc(NC(=O)c3ccccc3Cl)c2)c1, C[C@H](CO)N1C[C@H](C)[C@H](CN(C)Cc2ccc(Oc3ccccc3)cc2)Oc2c(NS(C)(=O)=O)cccc2C1=O, CC1CC(C)CN(C(=O)COC(=O)c2ccc[nH]c2=O)C1 (stereo not given), CCC(=O)N1CCc2cc(S(=O)(=O)CCC(=O)NCc3ccco3)ccc21, NC1=NC[C@H](Cc2ccc(O)cc2)N1CC1CCCCC1, CCOC(=O)c1c(CN(C)C)n(-c2ccccc2)c2cc(Br)c(O)cc12, COc1cc(CCC(=O)OCC(=O)Nc2cc(S(=O)(=O)N3CCOCC3)ccc2Cl)cc(OC)c1OC, CNc1ncnc2c1ncn2[C@H]1CN(Cc2cccc3ccccc23)C[C@@H](CO)O1
